# Source: PubChem
# Pf apPOL block: Pf-apPOL DNA polymerase inhibition | Recombinant Pf-apPOL, molecular beacon fluorescence, 1.5 h | inhibition, % at 10 µM | hit rate 0.25% among 210,000
# mHTT-CaM PPI inh: mHTT-calmodulin interaction abrogation | AlphaScreen His-mHTT/GST-CaM binding, luminescence | inhibition, % at 15 µM | hit rate 3.6% among 190,000 | AID 1671202;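 note: 0% = both proteins with DMSO and 100% = one protein alone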
# An asterisk follows results filed as active; i = inactive; · = not tested or not shown. Sampled rows, rich in hits. Any-hit rate of the full collection: about 3.5%. Cut-off read from the data, not from the text of the source: active = inhibition above about 50%; inactive = the rest.
SMILES,Pf apPOL block,mHTT-CaM PPI inh
O=C(NC1CC1)c1ccccc1Br,15,-5
COc1ccc(NC(=O)CSc2ncccn2)cc1,2,-2
O=C(O)CCC(C(=O)O)N1C(=O)C(=CC(Cl)=Cc2ccccc2)SC1=S (stereo not drawn),-177,-1
Cc1ccc(C)n1-c1ccc(Cl)c(O)c1,-1,96*
COc1cccc(C2C3=C(Nc4ncnn42)c2ccccc2OC3c2ccccc2OC)c1 (stereo not drawn),-7,64*
COc1ccc(Nc2nc(Cl)nc(NC(C)C)n2)cc1,-3,6
Cc1nnc2ccc(S(=O)(=O)N(Cc3ccccc3)c3ccc(Cl)cc3)cn12,-1,28
Cc1ccc(NC2(c3ccccc3)C(=O)c3ccccc3C2=O)cc1,-8,46
COc1ccc(CNC(=O)c2cn3c(n2)CN(CC(C)C)CC3)cc1OC,-2,13
COc1ccc(C2c3cc(OC)c(OC)cc3CCN2C(=O)C(C)C)cc1 (stereo not drawn),1,-4
CCOC(=O)N1CCN(C(=O)c2cc(-c3ccco3)[nH]n2)CC1,-6,-10
C[C@H](c1ccccc1)N1C[C@@H](COCc2ccccc2)Oc2cc(N3CC[C@H](O)C3)ccc2S1(=O)=O,-2,78*
Cc1nc(-c2ccc(OCc3ccccc3F)cc2)no1,-1,-30
CCOC(=O)CNC(=O)N1CCC2(CC1)Nc1ccccc1-n1cccc12,-6,56*
Cn1ncc([N+](=O)[O-])c1C(=O)NNC(=S)NC1CCCC1,·,-2
O=C(CCC1NC(=O)c2ccccc2NC1=O)Nc1ccc2c(c1)OCCO2 (stereo not drawn),-7,-14
Cc1ccsc1CCNS(=O)(=O)c1ccc2[nH]c3c(c2c1)CCCC3,-1,62*
NS(=O)(=O)c1ccc2c(c1)C1C=CCC1C(c1cccc3ccccc13)N2 (stereo not drawn),·,94*
O=C(OCc1cn([C@H]2C[C@H](c3ccc(Cl)cc3)N(Cc3cccs3)C[C@@H]2O)nn1)c1ccccc1,-2,34
CC1(C)OCC(C2OC(O)C3OC(C)(C)OC32)O1 (stereo not drawn),·,-1
COc1ccccc1NC(=O)C1=C(C)Nc2nc3ccccc3n2C1c1cccc([N+](=O)[O-])c1 (stereo not drawn),-10,1
Cc1cc(C(=O)N2CC(c3nc(Cc4ccccc4)no3)C2)c(C)o1,-9,-1
O=C(Nc1ccc2c(c1)OCCO2)C1CCN(c2cc(N3CCSCC3)ncn2)CC1,-9,64*
Cc1ccc(C(=O)NCCC2CCN(C(=O)Nc3cccc(Cl)c3)CC2)cc1,10,-7
O=C1OC(c2cccc([N+](=O)[O-])c2)=N/C1=C\c1cccs1,-2,13
SMILES,Pf apPOL block,mHTT-CaM PPI inh
COc1ccc([N+](=O)[O-])cc1C1Oc2ccccc2C2CC(c3cccs3)=NN21 (stereo not drawn),0,28
CC(C)c1cc(C2CCCN2C(=O)NCCc2ccccc2)no1 (stereo not drawn),1,-13
O=C(c1n[nH]c2ccccc12)N1CCc2nc3cc(-c4ccccc4)[nH]n3c(=O)c2C1,5,16
O=C(CC(=O)c1ccc([N+](=O)[O-])cc1)Nc1ccc2c(c1)OCO2,-4,51*
Cc1ccc(-c2csc(Nc3ccc(Cl)cc3)n2)cc1,0,47
Cc1ccc(C2CC(c3ccc(C)cc3C)=NN2C(=O)CN2CCOCC2)cc1 (stereo not drawn),-6,76*
O=C(c1cccc(OCC2CCCN(C(=O)C3CCCCC3)C2)c1)N1CCCCC1 (stereo not drawn),-4,19
CC(=O)Nc1nc(-c2cc3cc(Cl)cc(Cl)c3oc2=O)cs1,98*,3
Cc1nc(-c2cccnc2)nc2c1CCC(=O)N2CCC1=CCCCC1,5,57*
CCOc1cc(C2C(C#N)=C(N)Oc3n[nH]c(-c4ccccn4)c32)ccc1O (stereo not drawn),-2,52*
COc1ccc(S(=O)(=O)CC(=O)Nc2nnc(-c3cc(C)oc3C)o2)cc1,7,57*
CCN(CC)c1ccc(CNC(=O)c2ccc3c(c2)N(S(C)(=O)=O)CC3)cc1,4,39
COCCn1cc2c3c(cccc31)CN(C(=O)Nc1cc(Cl)c(OC)cc1OC)CC2,-1,28
Brc1ccc2c(c1)NC(c1ccccc1)=NC(c1ccncc1)=N2,-5,71*
O=C(NCCOc1cccc2cccnc12)c1ccc(Cl)cc1Cl,-2,1
CCOc1ccc(NC(=O)C2CCN(c3cc(=O)n(C)c(=O)n3CC)CC2)cc1,-2,61*
Cc1ccc2nc(-c3cccc([N+](=O)[O-])c3)[nH]c2c1,-3,12
OCCNc1nc(NN2CCOCC2)nc2c1cnn2-c1ccc(Cl)cc1,0,5
Cc1sc2c(c1C)C(=O)NC1(N2)C(=O)N(Cc2ccccc2F)c2ccccc21 (stereo not drawn),16,53*
CNC(=O)c1csc2c1CCCC2,-1,-1
COc1ccc(C2CC(c3cc(Cl)ccc3O)=NC3(CCN(C(C)=O)CC3)N2)cc1 (stereo not drawn),-4,100*
CC(C)N1CCC(CC(=O)N2CCCC3(C2)Nc2ccccc2NC3=NC(C)(C)C)CC1 (stereo not drawn),-5,46
Cc1cc(C(=O)Nc2nnc(-c3ccno3)o2)no1,9,1
COc1cc(C)c(CN2CCN(c3ccc([N+](=O)[O-])cc3)CC2)cc1C,-1,33
COc1ccc(NC(=O)COc2ccc([N+](=O)[O-])cc2)c(OC)c1,-8,-2
SMILES,Pf apPOL block,mHTT-CaM PPI inh
CCn1ncc(Br)c1C(=O)Nc1ccc(N(C)C)cc1,-7,56*
COc1cc(OC)c2c(-c3ccccc3)cc(=O)oc2c1C(CCN1CCN(c2ccccc2)CC1)c1ccc(N(C)C)cc1 (stereo not drawn),-6,69*
COc1cc(OC)c(OC)cc1CN1CCc2nc(Nc3ccc(F)cc3)ncc2C1,-4,70*
CCC/C=C/c1ccc(CN2C(C)C(=O)N(Cc3cn(CCOCOC)nn3)CCS2(=O)=O)cc1 (stereo not drawn),-16,4
N#CC1=C(N)SC(N)=C(C#N)C1c1ccccc1,0,29
Cn1cccc1C(=O)N1CCC(CCOc2ccccc2)CC1,-7,58*
COc1ccc([C@H]2C[C@H](O)[C@@H](n3cc(COC(=O)c4ccccc4)nn3)CN2Cc2cccs2)cc1,2,90*
CCc1ccc(C2(O)CC(C(F)(F)F)=NN2C(=O)c2cccc(Br)c2)cc1 (stereo not drawn),-5,4
COc1ccccc1N1CCN(C(=O)C2(c3ccc(NC(=O)C4CC4)cc3)CCC2)CC1,7,32
Cn1ncc(N2CCCC(C(=O)NCCCN3CCCC3=O)C2)cc1=O (stereo not drawn),-3,100*
O=C(Cc1ccc(F)cc1)NCCOc1ccc(-c2ccc(F)cc2)nn1,0,0
COc1ccc(-n2nc(C(=O)NCC(=O)O)c3ccccc3c2=O)cc1,-3,-1
Cn1c2c(c(=O)n(C)c1=O)C(c1ccc([N+](=O)[O-])cc1)C1=C(N2)c2ccccc2C1=O (stereo not drawn),-4,-4
O=C(NC1CC1)C1CCCN(c2nnc3ccccn23)C1 (stereo not drawn),-2,-6
Cc1ccc(N2NC(=O)/C(=C\c3ccc(Br)cc3)C2=O)cc1C,28,4
Cc1nc2c(C(=O)NCCc3ccccc3)cnn2c(C)c1Cc1ccccc1F,-12,70*
CCC(CC)NC(=O)c1ccc(C)c(C)c1,-8,-3
